Results as given in PubChem BioAssay.
Measured potencies and affinities stand elsewhere. Activity calls are given as the source filed them. Cut-off not given; nearly all actives show IC50 up to about 0.98 µM.

These compounds were tested against Calcium-dependent protein kinase 1 (Plasmodium falciparum (isolate 3D7)) (UniProt P62344) (assay: PfCDPK1 kinase inhibitors, biochemical, TCAMS library (AID 1159585;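 further: inhibitors leave more ATP so luminescence rises with inhibition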)). Settings: recombinant PfCDPK1, Kinase-Glo ATP depletion luminescence.
Calcium-dependent protein kinase 1 (Plasmodium falciparum (isolate 3D7)), sequence (P62344 whole entry, looked up): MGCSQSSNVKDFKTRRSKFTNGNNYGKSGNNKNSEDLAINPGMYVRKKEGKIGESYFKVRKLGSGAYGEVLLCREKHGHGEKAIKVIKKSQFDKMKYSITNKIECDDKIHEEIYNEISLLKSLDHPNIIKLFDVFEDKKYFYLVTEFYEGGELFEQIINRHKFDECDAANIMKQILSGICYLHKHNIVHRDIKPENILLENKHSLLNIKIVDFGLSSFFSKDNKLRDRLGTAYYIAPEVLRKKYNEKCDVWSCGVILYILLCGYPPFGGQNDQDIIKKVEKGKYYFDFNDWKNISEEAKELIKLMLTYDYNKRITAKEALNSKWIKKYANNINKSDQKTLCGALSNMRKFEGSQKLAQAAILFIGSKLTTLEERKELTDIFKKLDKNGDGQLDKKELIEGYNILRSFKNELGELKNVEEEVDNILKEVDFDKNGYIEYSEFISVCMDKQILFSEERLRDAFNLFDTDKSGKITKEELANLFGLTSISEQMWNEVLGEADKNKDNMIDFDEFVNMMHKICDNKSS

outcome, inactive:
CN(C)CCOc1cc(O)c2c(c1)OC(C)(C)C=C2c1cccs1, COc1ccc(Nc2nccc(N3CCC(NC(=O)Nc4ccc5c(c4)OCO5)C3)n2)cc1 (stereo not given), O=C(NCCCCN1CCN(c2cccc(Cl)c2Cl)CC1)c1ccc2c(c1)CCN(C1CCC1)CC2, CNC(=O)c1cnc(Nc2ccc(N3CCN(C)CC3)cc2)nc1Nc1cccc(OC)c1, CC(C)n1ncc2c(C(=O)N3CCCC4CCCCC43)cc(C3CC3)nc21 (stereo not given), O=C(Nc1cc(C(F)(F)F)cc(C(F)(F)F)c1)c1cc(C(F)(F)F)cc(C(F)(F)F)c1, CC(C)c1sc(N2CCN(C)CC2)nc1C(=O)Nc1ccc(F)cc1C(F)(F)F, O=C(NCCc1ccccc1)[C@H](Cc1ccccc1)Nc1ccnc(NCC2CCCCC2)n1, C=CCc1cc(OC)ccc1OCCCOc1c(C)nc(N)nc1N, COc1cc(Nc2nccc(N3CCC(NC(=O)c4cccc(C#N)c4)C3)n2)cc(OC)c1OC (stereo not given), Cc1ccc(NC(=O)c2ccc3ncccc3c2)cc1OC1CCN(Cc2ccsc2)CC1, COc1cccc(N(CCCN2C(=O)c3cccc4cccc(c34)C2=O)C(=O)c2ccccc2C)c1, Cc1cccc2[nH]c(-c3ccc(-c4cccc(CN5CCC(CO)CC5)c4)s3)nc12, Nc1nc(N)c2c(Oc3cccnc3)cccc2n1, COc1cc2nc(Nc3ccc(C)cc3)nc(Nc3ccc(C)cc3)c2cc1OC, Cc1cc(N[C@@H](Cc2ccccc2)C(=O)NCCc2ccccc2)nc(NCC2CCCCC2)n1, CCN(CC)CCN(Cc1ccc(-c2ccc(C(F)(F)F)cc2)cc1)C(=O)Cn1c(CCc2c(F)ccc(F)c2F)nc(=O)c2ccccc21, Cc1noc(C)c1-c1ccc2c(Nc3ccccc3C(C)(C)C)c(C(=O)NCc3ccc4c(c3)OCO4)cnc2c1, CN1CCN(c2ccc(-c3cc(-c4cc(F)c(F)c(F)c4)cnc3N)cc2)CC1, Cc1cc(NC(=O)c2cccs2)ccc1OC1CCN(Cc2ccc(F)cc2)C1 (stereo not given), CCNc1cc(C(=O)N[C@@H](Cc2ccccc2)[C@H](O)CNC2(CC)CCCCC2)cc(N2CCCCS2(=O)=O)c1, Cc1csc(-c2nc(NCc3cccnc3)ncc2-c2ccsc2)n1, COc1ccc(C=NNc2cc(C)nc3ccc(OC)cc23)c(OC)c1, O=C(c1ccc(F)c(F)c1)N1CCOC(CCN2CCC(c3ccccc3)CC2)(c2ccc(Cl)c(Cl)c2)C1 (stereo not given), COc1ccc2nccc([C@@H](O)CN3CCC(NC(=O)/C=C/c4ccc5[nH]c(=O)ccc5c4)CC3)c2c1, COc1ccccc1CCNc1nc(C)cc(N[C@@H](Cc2ccccc2)C(=O)NCCCOC(C)C)n1, COc1ccccc1-c1cccc(Nc2c(Nc3ccc(Cl)cc3)c(=O)c2=O)c1, Cc1cc(-c2ccc(NC(=O)c3coc4ccc(N5C[C@@H](C)N(C)[C@@H](C)C5)cc34)cc2C)cc(C)n1, CCCCCC(C)C(C)c1cc(OC(N)=O)c2c(c1)OC(C)(C)C=C2c1ccncc1 (stereo not given), Cc1cc(N[C@@H](Cc2ccccc2)C(=O)NCCOc2ccccc2)nc(NCCc2ccc(F)cc2)n1, COc1cccc(Nc2nc(NCCO)c3ccccc3n2)c1, COc1ccc(C(C(=O)NC2CCN(C[C@H](O)c3ccnc4ccc(OC)cc34)CC2)N2CCN(c3ccc([N+](=O)[O-])cc3)CC2)cc1 (stereo not given in full), CC(C)COc1ccc(Cl)cc1Cc1ccc(-c2nc3ccc(F)cc3[nH]2)o1, COc1ccccc1NC(=O)OC(COc1ccc(N)cc1)CN1CC=C(c2ccccc2)CC1 (stereo not given), COCCn1c(C)cc(C(=O)CN2C(=O)NC(C)(c3ccc(C(C)(C)C)cc3)C2=O)c1C (stereo not given), COc1ccc2ncc(Cl)c(CCN3CCC(NCc4ccc5c(n4)NC(=O)CO5)CC3)c2c1, NC(=NCCCc1ccccc1)c1cccc(C(N)=NCCCc2ccccc2)n1, COc1cc2nc(C)nc(Nc3ccc(Cc4ccccc4)cc3)c2cc1OC, COc1ccc(-c2nonc2NC(=O)c2ccc(OC(C)C)cc2)cc1OC, CCc1c(CCNCCCCCCNCCc2ccc(Br)cc2)ccc(O)c1O
